Laboratory results as given in ChEMBL document CHEMBL3988442, “University of Dundee, Small-Polar-MMV Screening Library” (2021).

Assays:
[1] = molecular target: T1, Aspartate--tRNA(Asp/Asn) ligase (Mycobacterium tuberculosis (strain ATCC 25618 / H37Rv)) (UniProt P9WFW3); assay: Assay for Asp RNA synthetase-1 from Mycobacterium tuberculosis; format: functional; parameters: scale not given: direction of the effect not stated beside the values; conditions: 30 µM; note: in the data most compounds retested in dose-response had high values
T1 sequence (whole entry): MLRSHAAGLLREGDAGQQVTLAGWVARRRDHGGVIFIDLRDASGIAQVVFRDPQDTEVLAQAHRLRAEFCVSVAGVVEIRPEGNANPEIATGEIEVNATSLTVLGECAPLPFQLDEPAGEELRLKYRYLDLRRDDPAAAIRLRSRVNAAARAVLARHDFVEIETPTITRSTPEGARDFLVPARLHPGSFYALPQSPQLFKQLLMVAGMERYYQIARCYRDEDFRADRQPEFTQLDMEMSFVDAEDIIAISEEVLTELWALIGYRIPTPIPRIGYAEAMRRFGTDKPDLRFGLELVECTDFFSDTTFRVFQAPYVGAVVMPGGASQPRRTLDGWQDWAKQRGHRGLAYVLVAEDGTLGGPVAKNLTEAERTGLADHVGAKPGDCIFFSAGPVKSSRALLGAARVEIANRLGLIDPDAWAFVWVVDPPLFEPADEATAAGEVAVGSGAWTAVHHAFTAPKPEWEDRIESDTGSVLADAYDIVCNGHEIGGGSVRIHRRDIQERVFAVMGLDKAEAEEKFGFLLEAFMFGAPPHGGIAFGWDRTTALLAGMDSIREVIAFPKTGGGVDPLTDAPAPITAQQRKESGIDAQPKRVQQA

[2] = molecular target: Shiga toxin 2 (Escherichia coli O157:H7) (UniProt P09385+P09386); assay: E. coli 0.157:H7 Shiga Toxin SOP - stx2 screening assay; format: functional; parameters: scale not given: direction of the effect not stated beside the values; conditions: 30 µM

SMILES	Percent Effect [1] [%]	Percent Effect [2] [%]
Cc1cnn(CC2CCCN2C(=O)CCCc2nc(C)no2)c1 (stereo not given)	-0.389	-14.7
Cc1nn(C)c(C)c1C1CCCN1C(=O)CCCn1cccn1 (stereo not given)	-2.95	10.6
COCCN(C)C[C@@H]1CCC[C@@H]2CN(c3cc(OC)ncn3)C[C@@H]21	1.66	2.29
Cc1ccc(NC(=O)C(C)N2CCCN(c3nccs3)CC2)c(C)c1 (stereo not given)	-4.7	-49.5
NS(=O)(=O)CCNC(=O)c1nnn(-c2ccccc2)c1C1CC1	2.35	-12.7
CC(NC(=O)NCCCn1cccn1)c1ccc2c(c1)NC(=O)CO2 (stereo not given)	-5.91	-20.8
Cc1ccc2c(ccn2CC(=O)NC[C@@H]2CCCN3CCCC[C@H]23)c1	2.12	-7.12
COCCOc1ccc(NC(=O)N2CCCC2c2cc(C)no2)cn1 (stereo not given)	-5.36	25.9
CC1CCCN(Cc2coc(-c3cccc(F)c3)n2)C1 (stereo not given)	-10.1	7.24
CS(=O)(=O)N1CCC(Oc2cnccn2)CC1	-0.656	-5.3
NC(=O)C1CCCN(C(=O)c2cnc3c(cnn3C3CCCC3)c2)C1 (stereo not given)	-6.91	-20.7
NC[C@H]1CC[C@H](C(NC(=O)c2ccccc2)c2ccccn2)CC1 (stereo not given in full)	1.63	-25.2
c1cnc(OCc2nnc3n2CCN(CC2CC2)C3)nc1	1.75	4.75
CCc1nccn1C1CCCN(C(=O)c2csc(NC(C)=O)n2)C1 (stereo not given)	-1.64	-11.1
COc1ccc(OC)c(C(C)Nc2nc3c(C)nn(C)c3c(=O)n2C)c1 (stereo not given)	4.76	-69.5
Cc1ccc(NC(=O)C2CSCN2C(=O)c2cnn(C)c2)c(C)c1 (stereo not given)	0.456	-0.207
CCc1nc(C2CCCN(C(=O)c3cnn(CC)c3)C2)no1 (stereo not given)	2.22	3.55
CCc1cnc(N2CCC3(CC2)CN(c2cccnc2)C(=O)CO3)nc1	6.49	-6.76
O=C(CN1CCCCC1Cn1cncn1)NCc1ccccn1 (stereo not given)	4.05	4.47
Cc1nc(CN2CCCN(CCOc3cccc(C#N)c3)CC2)no1	5.09	19.3
COc1nc2c(cc1C(=O)N1C[C@H](N)C[C@H]1C(=O)NC(C)C)CCC2	-4.9	12.5
CCc1nc(C2CCCN2C(=O)c2ccc3c(c2)nnn3CC)no1 (stereo not given)	-5.04	1.14
CCOCCn1nc(C)cc1C(=O)N1CC[C@](C)(O)[C@H](C)C1	-4.03	4.67

SMILES	Percent Effect [1] [%]	Percent Effect [2] [%]
Nc1nc(CN2CCCC(Cn3cncn3)C2)nc2ccccc12 (stereo not given)	0.466	-13.2
CCc1nc(C2CCCN2Cc2nccn2Cc2ccccc2)no1 (stereo not given)	-2.22	12.2
CN1C(=O)C(C)(C)COc2cc(NS(=O)(=O)Cc3ccccc3)ccc21	-4.77	14.9
NC(=O)c1cnn2c1NCC(CNCCc1ccco1)C2 (stereo not given)	0.367	26.6
COc1ncccc1C(=O)NCC1Cc2ccccc2O1 (stereo not given)	6.18	5.65
O=C(NC1CCCC1)NC1CCC(C(=O)N2CCSCC2)CC1 (stereo not given)	1.78	-37.4
COCCN1CCC(CN(CC2CCCO2)C(=O)CCNC(C)=O)CC1 (stereo not given)	-0.167	-3.65
COc1ccc(CC(=O)N2C[C@@H]3COC[C@]3(CN(C)C)C2)cc1	-5.29	-4.41
CCc1c(C(=O)N2CCCN(C(C)=O)CC2)cnn1C(C)(C)C	0.899	3.41
CCN(Cc1ccc(OC)c(F)c1)C(=O)c1ccc(C)[nH]c1=O	-0.589	30.6
Fc1ccc(OCCCN2CCOC(Cn3cncn3)C2)cc1 (stereo not given)	-6.13	-10.5
NC(=O)NCC(=O)N1C[C@H]2CC[C@@H]1CN(C1Cc3ccccc3C1)C2	6.33	-7
Cn1cccc1-c1cc(C(=O)N2CC(c3cccnc3)C2)[nH]n1	-0.915	-50.6
COCC1CCN(c2cc(C3CN(C)CCO3)nc(C)n2)CC1 (stereo not given)	-1.84	-3.4
Cc1[nH]ncc1C(=O)N1CCCC(n2cncn2)C1 (stereo not given)	1.7	22.7
COc1c(CNC2CCCc3ccccc32)c(C)nn1C (stereo not given)	-1	13.6
COc1cc(N2CCCC(c3nccn3CCN(C)C)C2)nc(N)n1 (stereo not given)	-3.58	23.8
CCc1nc(C2CCCN(C(=O)c3ccc(OC(C)C)nc3)C2)no1 (stereo not given)	-1.24	17.3
COCCN1C[C@@H]2CN(Cc3ccsc3)CCC[C@]2(C(=O)O)C1	2.26	-14.2
O=C(CSC1=NS(=O)(=O)c2cc(F)ccc2N1)Nc1cccc(Cl)c1	4.04	-1.14
CCOCC1CN(S(C)(=O)=O)Cc2cnn(CC3CCOCC3)c21 (stereo not given)	5.17	-7.39
Cc1ccc(C(=O)N(C)Cc2cscn2)c(=O)[nH]1	0.749	8.36
